Experimental data from PubChem BioAssay AID1326 (NMMLSC, 2008).
Screen size: about 190,000 compounds; about 130 (0.068%) were called active. This excerpt belongs to a sample that is enriched for actives. Values without a mark were called inactive. Rule as the data show it: active = inhibition above about 40%; inactive = the rest.

The molecules below were run against ATP-dependent translocase ABCB1 (Homo sapiens) (UniProt P08183) (assay: ABCB1 efflux pump inhibitors, primary screen, cell-based, multiplex, flow cytometry, ABCG2 counter-screen (AID 1326;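 also: 0% = vehicle and 100% = reference inhibitor; higher value means more JC-1 retained so stronger ABCB1 efflux block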)). Conditions: CCRF-Adr cells, JC-1 efflux, at 6.6 µM, stronger effect = higher value.
Sequence of ATP-dependent translocase ABCB1 (Homo sapiens) (P08183 whole entry, looked up): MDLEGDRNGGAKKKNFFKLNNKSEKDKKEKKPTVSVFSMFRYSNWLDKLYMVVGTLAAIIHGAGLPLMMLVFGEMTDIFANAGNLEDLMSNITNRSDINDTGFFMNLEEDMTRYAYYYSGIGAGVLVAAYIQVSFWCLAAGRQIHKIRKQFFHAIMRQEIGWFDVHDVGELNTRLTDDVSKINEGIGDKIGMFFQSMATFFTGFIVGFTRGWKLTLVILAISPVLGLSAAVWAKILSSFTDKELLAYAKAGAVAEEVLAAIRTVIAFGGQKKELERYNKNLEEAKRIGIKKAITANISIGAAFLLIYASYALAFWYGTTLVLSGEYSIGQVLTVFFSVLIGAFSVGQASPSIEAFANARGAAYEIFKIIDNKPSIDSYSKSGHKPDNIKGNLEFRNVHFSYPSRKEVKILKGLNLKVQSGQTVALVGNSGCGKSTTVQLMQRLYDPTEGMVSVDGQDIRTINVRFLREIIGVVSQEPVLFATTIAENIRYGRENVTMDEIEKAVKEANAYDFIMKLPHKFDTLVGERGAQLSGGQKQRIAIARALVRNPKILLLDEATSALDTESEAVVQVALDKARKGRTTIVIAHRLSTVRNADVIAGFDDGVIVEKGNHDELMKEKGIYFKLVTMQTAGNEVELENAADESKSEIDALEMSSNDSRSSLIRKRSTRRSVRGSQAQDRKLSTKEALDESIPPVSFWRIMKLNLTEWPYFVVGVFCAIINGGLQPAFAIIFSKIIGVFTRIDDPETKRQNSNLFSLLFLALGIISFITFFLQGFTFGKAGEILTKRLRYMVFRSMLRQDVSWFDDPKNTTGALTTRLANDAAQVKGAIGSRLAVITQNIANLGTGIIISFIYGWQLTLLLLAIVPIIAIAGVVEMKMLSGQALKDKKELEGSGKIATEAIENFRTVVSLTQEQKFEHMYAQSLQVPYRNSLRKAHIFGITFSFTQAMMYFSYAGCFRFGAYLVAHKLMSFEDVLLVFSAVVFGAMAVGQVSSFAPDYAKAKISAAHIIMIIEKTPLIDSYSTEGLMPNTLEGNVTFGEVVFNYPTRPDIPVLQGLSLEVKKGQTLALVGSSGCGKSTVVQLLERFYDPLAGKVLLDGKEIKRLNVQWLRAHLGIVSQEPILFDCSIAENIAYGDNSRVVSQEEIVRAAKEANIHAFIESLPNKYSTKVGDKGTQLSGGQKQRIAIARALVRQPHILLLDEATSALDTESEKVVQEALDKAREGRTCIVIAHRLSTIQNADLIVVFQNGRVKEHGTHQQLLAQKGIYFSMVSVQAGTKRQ
In the case of `OC1CSc2nc3ccccc3n2C1` (stereo not given), the inhibition is reported as -0.99%.
With `COc1ccc(C(=O)Nc2ccc(N3CCC(C)CC3)cc2)cc1Br` the inhibition was 1.32%.
`COC(=O)c1cc(NC(=O)CN2CCN(C(C)=O)CC2)cc(C(=O)OC)c1` gave an inhibition of 1.14%.
`CC(=O)Cc1nsc(NC(=O)c2ccc(Cl)cc2Cl)n1` gave an inhibition of -0.31%.
`O=C(NCCc1ccccc1)C1CCC(Cn2c(=O)c3ccccc3n(Cc3cccnc3)c2=O)CC1` (stereo not given) was tested, and the inhibition was 4.02%.
`Cc1c(Cl)c([N+](=O)[O-])nn1CC(=O)NCC1CCCO1` (stereo not given) gave an inhibition of -0.1%.
`COCCCNC(NC(=O)c1ccc(OC)cc1)C(Cl)(Cl)Cl` (stereo not given) was tested, and the inhibition was 0.77%.
For `NS(=O)(=O)c1ccc(CCNC(=O)c2ccc(Cl)cc2[N+](=O)[O-])cc1`, the inhibition was 1.3%.
`O=S(=O)(Cc1ccccc1)c1nc2ccccc2n1Cc1ccccn1` was tested, and the inhibition was 1.49%.
Work on `CS(=O)(=O)N1CCC(C(=O)N2CCN(c3ccccc3)CC2)CC1` yielded an inhibition of 0.86%.
Molecule `CC(C)NC(=O)c1ccc(Cl)cc1Cl` has an inhibition of -0.21%.
`Cc1ccccc1Nc1scc(-c2ccc(Br)cc2)[n+]1-c1ccccc1C` was tested, and the inhibition was -2.63%.
Work on `Cc1ccc(C)c(NS(=O)(=O)c2ccc(OCC(=O)NCc3cccnc3)cc2)c1` yielded an inhibition of -0.02%.
Molecule `Cc1ccc(C(=O)N/C(=C/c2cccnc2)C(=O)O)cc1` has an inhibition of 0.02%.
`COc1ccc(/C=N/Nc2ncnc3sc4c(c23)CCCC4)cc1O` showed an inhibition of -0.22%.
With `Cc1ccc(OCC(O)CN2CCN(CC(O)COc3ccc(C)cc3Cl)CC2)c(Cl)c1` (stereo not given) the inhibition was 77.3% (active).
`Cc1cccc2cc(CN(Cc3ccc4c(c3)OCO4)Cc3nnnn3C3CCCC3)c(=O)[nH]c12` was tested, and the inhibition was 7.85%.
`CCOC(=O)NC(=O)CSc1nnc(SCCC(=O)O)s1` was tested, and the inhibition was 0.52%.
Molecule `C=C(C)c1cccc(C(C)(C)NC(=O)NCCN(CC)CC)c1` has an inhibition of 0.61%.
With `CC(=O)Nc1ccc(C(=O)CSc2nc3ccc(C)cc3[nH]2)cc1` the inhibition was -0.95%.
In the case of `C#CCOCCOCCOCCNc1nc(N2CCN(C(=O)[C@H](CCCCN)n3cc([C@@H](N)C(C)CC)nn3)CC2)nc(N2CCN(C(=O)[C@H](Cc3ccc(O)cc3)n3cc([C@@H](N)C(C)CC)nn3)CC2)n1` (stereo not given in full), the inhibition is reported as 0.44%.
For `Cc1c(CCOC(=O)CC23CC4CC(CC(C)(C4)C2)C3)sc[n+]1Cc1ccc([N+](=O)[O-])cc1`, the inhibition was 53.8% (active).
Molecule `Cc1c(CCOC(=O)c2cc([N+](=O)[O-])ccc2Cl)sc[n+]1CCCCS(=O)(=O)[O-]` has an inhibition of 1.17%.
Molecule `O=C(c1ccc(N2CCOCC2)c([N+](=O)[O-])c1)N1CCN(S(=O)(=O)c2cccs2)CC1` has an inhibition of 0.44%.
With `CC(C)OCCCNC(=O)c1ccc(C2SCC(=O)N2Cc2ccco2)cc1` (stereo not given) the inhibition was 1.04%.
Molecule `COc1ccc(CCNC(=O)CSc2nc3[nH]ncc3c(=O)n2-c2cccc(C(F)(F)F)c2)cc1OC` has an inhibition of 0.5%.
`Nc1nc(SCC(=O)NN(c2ccccc2)c2ccccc2)n[nH]1` gave an inhibition of 0.84%.
`CS(=O)(=O)c1ccc2nc(NC(=O)c3ccc(Cl)nc3)sc2c1` was tested, and the inhibition was 0.4%.
`CC[C@H](C)[C@@H](C(=O)N1CCNCC1)n1cc([C@@H](N)Cc2ccc(O)cc2)nn1` showed an inhibition of 0.31%.
In the case of `CCC1SC(CC)C(=O)N(CC(=O)NC2CCCCC2)C1=O` (stereo not given), the inhibition is reported as 0.07%.
With `N#Cc1c(NC(=O)c2ccc(N3CCOCC3)c([N+](=O)[O-])c2)sc2c1CCCC2` the inhibition was 0.71%.
Molecule `CN(C)C(=O)N1CCNCC1` has an inhibition of -0.13%.
With `Cc1cc(C)cc(NC(=O)N2CCCCCCC2)c1` the inhibition was 2.76%.
Molecule `COc1ccc(NS(=O)(=O)c2cc(NC(=O)C3CCCCC3)ccc2N2CCOCC2)cc1` has an inhibition of 0.89%.
`Cc1nn(CCOc2ccc(Br)cc2)c(C)c1[N+](=O)[O-]` showed an inhibition of 1.06%.
Work on `COc1cccc(C(O)Cc2nc3ccccc3n2C)c1OC` (stereo not given) yielded an inhibition of -0.47%.
`CCCCCc1nnc(NC(=O)c2ccc(=O)n(C)n2)s1` showed an inhibition of 0.44%.
`O=C(N/N=C/c1ccc([N+](=O)[O-])o1)c1cccc(S(=O)(=O)N2CCOCC2)c1` gave an inhibition of 1.78%.
With `COc1ccc(-c2[nH]ncc2CN(Cc2nccn2C)C(C)C)cc1F` the inhibition was 2.14%.
In the case of `CSc1ccccc1NC(=O)Cc1ccc(Br)cc1`, the inhibition is reported as 1.94%.
Work on `CC1=C(C)CC(C(=O)NC(C)CCc2ccccc2)C(C(=O)O)C1` (stereo not given) yielded an inhibition of 0.3%.
`O=C(NNC(=S)NC(=O)c1cn(-c2ccccc2)nc1-c1ccccc1)c1ccncc1` showed an inhibition of -0.12%.
`O=C(O)c1cccc(NC(=O)c2cc(-c3cccc(Cl)c3)nc3ccccc23)c1` showed an inhibition of -0.61%.
`CSc1ncccc1C(=O)N1CCCC(CCC(=O)NCc2ccccc2F)C1` (stereo not given) gave an inhibition of -0.56%.
`COc1cc(CNC2CCCC2)c(Br)cc1OCc1ccccc1` showed an inhibition of 0.98%.
`CC(C)CN1CCNC(=O)C1CC(=O)N(C)CC1CCOCC1` (stereo not given) showed an inhibition of 0.15%.
With `COc1ccccc1NC(=O)c1cc(Cl)nnc1Cl` the inhibition was 1.04%.
In the case of `CN1CCN(C(c2cc3cc4c(cc3[nH]c2=O)OCCO4)c2nnnn2C2CCCC2)CC1` (stereo not given), the inhibition is reported as 0.88%.
`O=C(CCS(=O)(=O)Cc1ccccc1)Nc1ccc2c(c1)OCCO2` gave an inhibition of 0.73%.
Work on `O=C(C1CCCO1)N1CCN(C(=S)NC2CC2)CC1` (stereo not given) yielded an inhibition of 0.55%.
`Cc1c(CCO)sc[n+]1CC(=O)OC12CC3CC(CC(C3)C1)C2` gave an inhibition of 0.29%.
Work on `COc1cc(C(=S)NCc2ccccc2)cc(Br)c1O` yielded an inhibition of -0.65%.
Work on `COc1ccc2c(-c3ccccc3)cc(SCC(=O)N(C)C3CCS(=O)(=O)C3)nc2c1` (stereo not given) yielded an inhibition of 1.15%.
`C/C(=N\Nc1ncc(Cl)cc1Cl)c1cccs1` showed an inhibition of 0.7%.
For `C/C(=N\NC(=O)C(N)=O)c1ccc2c(c1)OCCO2`, the inhibition was 1.58%.
